Bioassay records deposited in PubChem BioAssay by National Center for Advancing Translational Sciences (NCATS).
A selection: hits, their analogues and other compounds. The true share with any hit is near 19%.
TDP1 cell CPT – DT40-hTDP1 cell growth loss with CPT; chicken DT40 Tdp1-/-;hTDP1 cells + 20 nM CPT, ATP luminescence, 48 h; Potency, µM (doses to about 46.2 µM), for inactives: top-dose activity change, negative = growth inhibition, hits mostly inhibitors; hit rate 12% among 420,000; also: potency is read from the fitted curve at half-maximal effect; nearly all actives have a fitted effect of over 55% in size
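Chicken DT40 Tdp1-/- cells stably complemented with human TDP1 were seeded at 400 cells/well in medium containing 20 nM camptothecin, exposed to pin-transferred compounds, and grown at 37 °C for at least 48 hr. Viability was read as ATP luminescence.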
TDP1 cell noCPT – qHTS for Inhibitors of human tyrosyl-DNA phosphodiesterase 1 (TDP1): qHTS in cells in absence of CPT. DT40 Tdp1-/- hTDP1 cells, no CPT, ATP luminescence, 48 h. Potency, µM (doses to about 46.2 µM), for the others: at the top dose activity change, negative = growth inhibition, most hits filed as inhibitors. hit rate 15% among 420,000; also: potency is read from the fitted curve at half-maximal effect; nearly all actives have a fitted effect of over 55% in size
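No-CPT arm: Tdp1-/-;hTDP1 DT40 cells (400/well) plus compounds, incubated ≥48 hr at 37 °C. Readout CellTiter-Glo luminescence.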
TDP1 block – blocks human tyrosyl-DNA phosphodiesterase 1; hit rate 0.28% among 350,000; Q9NUW8; AID 485290; Potency, µM (highest dose often 130 µM), inactives show top-dose activity change, negative = inhibition, hits mostly inhibitors; recombinant TDP1, AlphaScreen DNA substrate cleavage; also: potency is read from the fitted curve at half-maximal effect; nearly all actives have a fitted effect of over 40% in size
Target sequence (Q9NUW8 whole entry, looked up): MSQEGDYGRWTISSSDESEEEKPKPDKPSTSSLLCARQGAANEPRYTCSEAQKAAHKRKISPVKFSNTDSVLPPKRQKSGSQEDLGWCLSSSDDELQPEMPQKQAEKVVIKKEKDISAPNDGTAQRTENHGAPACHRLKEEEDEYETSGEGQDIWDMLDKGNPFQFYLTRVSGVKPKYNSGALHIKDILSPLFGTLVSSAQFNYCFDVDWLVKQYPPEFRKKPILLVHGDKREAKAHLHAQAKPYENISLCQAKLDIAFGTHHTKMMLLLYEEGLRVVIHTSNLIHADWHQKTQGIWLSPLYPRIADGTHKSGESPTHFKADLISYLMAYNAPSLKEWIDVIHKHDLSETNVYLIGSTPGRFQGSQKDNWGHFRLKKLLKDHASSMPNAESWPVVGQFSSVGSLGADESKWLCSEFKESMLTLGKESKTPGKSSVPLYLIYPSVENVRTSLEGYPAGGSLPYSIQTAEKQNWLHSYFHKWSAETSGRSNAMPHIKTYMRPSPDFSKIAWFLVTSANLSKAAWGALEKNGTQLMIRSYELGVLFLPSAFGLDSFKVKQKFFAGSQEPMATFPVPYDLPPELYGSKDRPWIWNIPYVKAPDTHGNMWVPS
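Recombinant human Tdp1 (E. coli-expressed, 1 nM final) preincubated with compounds 15 min at room temperature, then 5'-biotin/3'-phosphotyrosine-FITC DNA substrate (15 nM final) added for 5 min. AlphaScreen beads (10 ug/ml final) added 10 min; cleavage lowers signal.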
Giardia killer – Giardia lamblia killing; hit rate 0.15% among 340,000; Giardia lamblia trophozoite viability; activity change, % at 7.66 µM, hits read low; in the data active = activity change below about -80%; inconclusive = between about -30% and that limit;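 also: parasites exposed to compound for two days anaerobically before the ATP read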
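Trophozoite viability was measured as ATP-dependent luminescence, read 15-30 min after reagent addition. Before that, parasites at 100 cells/well were exposed to compounds for 48 h, anaerobically, at 37 deg C.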
IL-1B inflam inh – inflammasome signaling inhibition, IL-1 beta readout | THP-1 LPS/ATP IL-1B secretion, AlphaLISA, 16 h; hits give low values | activity change, % at 57.5 µM | hit rate 4.7% among 360,000; in the data active = activity change below about -50%; inconclusive = mostly about -30% to -49%
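Secreted IL-1B measured by AlphaLISA bead assay after 16 h compound exposure of THP-1 cells; compounds (final up to 57.5 uM) added 1 h before LPS (250 ng/mL) and ATP (1.25 mM) stimulation; lower signal means less secretion.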
ELG1 repair inh – inhibitors of ELG1-dependent DNA repair in HEK293T cells; HEK293T ELG1-luciferase reporter, luminescence, 16 h; DNA damage induced by 5-fluorouridine; hit rate 2.3% among 330,000; Potency, µM (doses to about 46.1 µM), inactives show at the top dose activity change, negative = inhibition, usual class: inhibitors; also: potency is read from the fitted curve at half-maximal effect; nearly all actives have a fitted effect of over 55% in size
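DMSO vehicle served as the neutral condition. Each well held 2,000 cells given 5-fluorouridine plus compound; after 16 hr at 37 °C/5% CO2, ONE-Glo was added and luciferase measured 30 min later.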
Numbers without * were called inactive; [ ] = remark or other dose. Unless noted, calls follow the shape of the dose curve; as a rule, active = well fitted curve in the direction sought with a large enough effect; inconclusive = small, poorly fitted or top-dose-only effect, or another doubt; inactive = no such curve, though single readings can be large; an effect the other way counts as inactive or inconclusive. % is scaled to controls: 0 for no effect and ±100 for the full control effect.

How did O=C(CN(c1ccc(Cl)cc1)S(=O)(=O)c1ccc(Cl)c([N+](=O)[O-])c1)NCCc1ccccc1 do in these assays?
TDP1 cell CPT: inconclusive; TDP1 cell noCPT: inconclusive; TDP1 block: -5%; Giardia killer: -23; IL-1B inflam inh: inconclusive; ELG1 repair inh: inconclusive

How did COc1ccc(C2=NOC(Cn3nc(C(=O)NCc4ccc(C)cc4)cc3-c3ccccc3)C2)cc1 (stereo not given) do in these assays?
TDP1 cell CPT: inconclusive; TDP1 cell noCPT: 21µM*; TDP1 block: 2%; Giardia killer: -1; IL-1B inflam inh: -9; ELG1 repair inh: inconclusive

How did COC(=O)[C@@]1(Cc2ccccc2)[C@H]2C(=O)N(C)C(=O)[C@H]2[C@H]2CN=C(SCC(=O)c3ccccc3)N21 do in these assays?
TDP1 cell CPT: -4%; TDP1 cell noCPT: inconclusive; TDP1 block: 0%[56.1 µM]; Giardia killer: 17; IL-1B inflam inh: 3; ELG1 repair inh: 12%

Results for CC(C)CCNC(=O)C1CCCN(S(=O)(=O)c2ccc3c(c2)CC(C)N3C(=O)C2CC2)C1 (stereo not given) ?
TDP1 cell CPT: inconclusive; TDP1 cell noCPT: -27%; TDP1 block: 2%; Giardia killer: -4; IL-1B inflam inh: -55*; ELG1 repair inh: -15%

Results for Cc1ccc(NS(=O)(=O)c2ccc(-c3ccccc3)cc2)cc1C ?
TDP1 block: -4%

Results for CN(C)C(=O)c1ccc(NC(=O)c2ccc(-c3ccc(Cl)cc3)o2)cc1 ?
TDP1 cell CPT: 23µM*; TDP1 cell noCPT: 16µM*; TDP1 block: 7%; Giardia killer: 2; IL-1B inflam inh: -12; ELG1 repair inh: -17%

What do the screens show for `COc1ccccc1C(=O)N[C@@H]1c2ccccc2C2(CCN(C(=O)c3ccnn3C)CC2)[C@H]1OC`?
TDP1 cell CPT: -3%[9.04 µM]; TDP1 cell noCPT: inconclusive

How did Cc1ccc(C2=NN(S(C)(=O)=O)C(c3ccc4c(c3)OCO4)C2)cc1 (stereo not given) do in these assays?
TDP1 cell CPT: 21µM*; TDP1 cell noCPT: 13µM*; TDP1 block: 3%; Giardia killer: -22; IL-1B inflam inh: 10; ELG1 repair inh: inconclusive

How did Cc1ccc(C(=O)N2CCC2(C)C(=O)NC(C)C)cc1 (stereo not given) do in these assays?
TDP1 cell CPT: -6%; TDP1 cell noCPT: 20%; IL-1B inflam inh: -5

What do the screens show for `CCNC(=S)N=Nc1c(O)[nH]c2ccc(C(C)C)cc12`?
TDP1 cell CPT: 5.2µM*; TDP1 cell noCPT: 5.2µM*; TDP1 block: 4%; Giardia killer: -14; IL-1B inflam inh: -15; ELG1 repair inh: inconclusive

What do the screens show for `O=C(O)CC(NC(=O)C(c1ccccc1)c1ccccc1)c1cccc([N+](=O)[O-])c1` (stereo not given)?
TDP1 cell CPT: 7%; TDP1 cell noCPT: 1%; TDP1 block: 0%; Giardia killer: -7; IL-1B inflam inh: 41; ELG1 repair inh: 0%

Results for CCOCCn1ccc2c(OCC(=O)Nc3ccc(C(N)=O)cc3)cccc2c1=O ?
TDP1 cell CPT: inconclusive; TDP1 cell noCPT: 15µM*; TDP1 block: -10%

What do the screens show for `Cc1nc([N+](=O)[O-])cn1CC(O)c1ccc(F)cc1` (stereo not given)?
TDP1 cell CPT: 8%; TDP1 cell noCPT: -5%; TDP1 block: 0%; Giardia killer: -11; IL-1B inflam inh: 4; ELG1 repair inh: -1%

Results for CS/C(N)=N/N=C/c1cc(Br)cc(Br)c1O ?
TDP1 cell CPT: inconclusive; TDP1 cell noCPT: 16µM*; TDP1 block: 6%; Giardia killer: 10; IL-1B inflam inh: 0; ELG1 repair inh: 1%

How did CCCCN(CCCC)CCCN1CC(=O)N2[C@@H](Cc3c([nH]c4ccccc34)C2(C)C)C1=O do in these assays?
TDP1 cell CPT: inconclusive; TDP1 cell noCPT: -15%; Giardia killer: 17; IL-1B inflam inh: -74*; ELG1 repair inh: 6%

What do the screens show for `CCOC(=O)c1cc(-c2ccc(OC)cc2F)nc2c1c(C)nn2CCC#N`?
TDP1 cell CPT: inconclusive; TDP1 cell noCPT: inconclusive; TDP1 block: 1%; Giardia killer: 4; IL-1B inflam inh: -50*; ELG1 repair inh: 12µM*

How did CC(C)(C)NC(=O)COC(=O)c1ccc(NC(=O)CC#N)cc1 do in these assays?
TDP1 cell CPT: 1.5µM*; TDP1 cell noCPT: -5%; TDP1 block: 3%; Giardia killer: -20; IL-1B inflam inh: 41; ELG1 repair inh: -4%

What do the screens show for `CCOC(=O)c1cc(-c2ccc(Cl)cc2)nc2c1c(C)nn2CCC#N`?
TDP1 cell CPT: inconclusive; TDP1 cell noCPT: inconclusive; TDP1 block: -1%; Giardia killer: 0; IL-1B inflam inh: inconclusive; ELG1 repair inh: inconclusive

Results for COc1ccccc1NC(=O)c1nnn(Cc2ccccc2)c1NC(C)=O ?
TDP1 cell CPT: -16%; TDP1 cell noCPT: -13%; TDP1 block: -1%; Giardia killer: -29; IL-1B inflam inh: 2; ELG1 repair inh: -2%

What do the screens show for `CCOCCCN1C(=O)C(=O)N(CC(=O)N2c3ccccc3NC(=O)CC2C)C1=O` (stereo not given)?
TDP1 cell CPT: -11%; TDP1 cell noCPT: -3%; TDP1 block: -3%[56.1 µM]; Giardia killer: 17; IL-1B inflam inh: -4; ELG1 repair inh: 2%

What do the screens show for `Nc1c(Cl)cnn(-c2ccccc2)c1=O`?
TDP1 cell CPT: 7%; TDP1 cell noCPT: -2%; Giardia killer: -8; IL-1B inflam inh: 51

Results for COc1ccc(C(=O)Nc2nc3ccccc3n2CCOc2ccc(Cl)cc2)cc1 ?
TDP1 cell CPT: inconclusive; TDP1 cell noCPT: 13µM*

What do the screens show for `COc1cc(C(=O)Nc2sc3c(c2C(=O)O)CCC(C)C3)cc(OC)c1OC` (stereo not given)?
TDP1 cell CPT: -27%; TDP1 cell noCPT: -12%; Giardia killer: -1; IL-1B inflam inh: 6; ELG1 repair inh: 2.9µM*

How did CCN(CC)S(=O)(=O)c1ccc(-c2csc(=Nc3cccc(C(F)(F)F)c3)n2Cc2ccc3c(c2)OCO3)cc1 do in these assays?
TDP1 cell CPT: inconclusive; TDP1 cell noCPT: 9.2µM*; TDP1 block: -2%

What do the screens show for `O=C(Nc1nnc(-c2ccco2)o1)c1ccc(N2C(=O)CCC2=O)cc1`?
TDP1 cell CPT: 3%; TDP1 cell noCPT: -3%; TDP1 block: 0%; Giardia killer: -9; IL-1B inflam inh: 3; ELG1 repair inh: 17%

How did CCN(CC)S(=O)(=O)c1ccc(N/N=C/c2cc(OC)ccc2O)nc1 do in these assays?
TDP1 cell CPT: 5.8µM*; TDP1 cell noCPT: 6.5µM*; TDP1 block: 7%; Giardia killer: 16; IL-1B inflam inh: 58; ELG1 repair inh: 18%

What do the screens show for `O=c1c2cn(Cc3ccc(F)cc3)c3ccccc3c-2nn1Cc1ccc(F)cc1`?
TDP1 cell CPT: -1%; TDP1 cell noCPT: -2%; Giardia killer: 6; IL-1B inflam inh: -1; ELG1 repair inh: 0%
